High-throughput results: PubChem, National Center for Advancing Translational Sciences (NCATS)
Methyltransferases – Primary Screen for Target Class Profiling of Small Molecule Inhibitors of Methyltransferases; purified enzyme, MTase-Glo SAH luminescence; active compounds read low; calls only at 40 µM; 3.9% of 25,000 active; AID 1745853, 2022; call rule not given here
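Each enzyme was reacted with SAM and its substrate, with compounds tested once at 40 uM; SAH formed was read by MTase-Glo luminescence.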
Large screens that a line does not name were inactive; ! = not confirmed by another sample. Shown is part of a subset that was picked to be rich in hits.

CC[N+]1(C/C2=C/CCCCCC2)CCC(NC(=O)C2c3cc(Cl)ccc3Oc3ccc(Cl)cc32)CC1 (stereo not drawn)	Methyltransferases active
CC1=NOC2(CCN(C(=O)c3ccccc3)C2)C1 (stereo not drawn)	none
CCOc1ccc(N2C(=O)c3cc(-c4ccccc4)nn3CC2(C)C(=O)NCc2ccccc2OC)cc1 (stereo not drawn)	none
COC(=O)c1cc2n(n1)CC(C)(C(=O)NC1CCCCCC1)N(Cc1cccc(OC)c1)C2=O (stereo not drawn)	none
CCOc1ccc(CN2C(=O)c3cc(C(=O)OC)nn3CC2(C)C(=O)NC2CCC(C)CC2)cc1 (stereo not drawn)	none
O=C(NCCCc1ccccc1)C1CCC(CNS(=O)(=O)c2cccc3nsnc23)CC1 (stereo not drawn)	none
CCc1cc2c(-c3ccccc3)cc(=O)oc2cc1OCc1cc(C(=O)OC)oc1C	none
c1ccc(-c2oc3ncnc(NC[C@@H]4CCCO4)c3c2-c2ccccc2)cc1	Methyltransferases active
CC(C)Cn1c(=O)c2ccc(C(=O)NC(C)C)cc2n2c(SCC(=O)NCc3ccccc3)nnc12	none
O=C(CCn1ccc2cc(S(=O)(=O)N3CCCCC3)ccc21)NCCc1c[nH]c2ccccc12	none
CC(C)(C)c1cc(/C=C(\C#N)C(N)=S)cc(C(C)(C)C)c1O	Methyltransferases active
COc1cc(C(O)C(CO)Oc2ccc(CCCO[C@@H]3O[C@@H](C)[C@H](O)[C@@H](O)[C@H]3O)cc2OC)ccc1O (stereo partly drawn)	Methyltransferases active
CC(C)Cn1c(=O)c2ccc(C(=O)NC3CCCC3)cc2n2c(=O)n(Cc3cccc(F)c3)nc12	none
CC1CCCC(NC(=O)C2(C)Cn3c(cc4occc43)C(=O)N2CCc2ccc(Cl)cc2)C1C (stereo not drawn)	none
COc1cc(N2CCOCC2)ccc1NC(=O)c1csc(-c2cccnc2)n1	none
O=C(/C=C/c1ccc(O)c(O)c1)OC[C@H]1O[C@@H](OC2CCCCC2O)[C@H](O)[C@@H](O)[C@@H]1O (stereo partly drawn)	none
CCOc1ccc(CCNC(=O)C(CC)n2ccc3cc(S(=O)(=O)N4CCCCC4)ccc32)cc1 (stereo not drawn)	none
Cc1c(C)c(NCC(=O)N(C)C2CCN(Cc3ccc(C(N)=O)cc3)CC2)c(C)c(C)c1N	none
COc1ccc(CCNS(=O)(=O)c2ccc3[nH]c(=O)[nH]c3c2)cc1OC	none
O=[N+]([O-])c1ccc(-[n+]2nc(-c3ccccc3)nn2-c2ccc(I)cc2)cc1	Methyltransferases active
COc1cc2nc(N3CCCCC3)nc(NC3CCN(C)CC3)c2cc1OC	Methyltransferases active!
COc1ccc(N2CCN(C(=O)CCc3nnc4n(CC(C)C)c(=O)c5ccccc5n34)CC2)cc1	none
CCOC(=O)c1cc2n(n1)CC(C)(C(=O)NC1CCCCC1)N(c1ccccc1CC)C2=O (stereo not drawn)	none
CC(C)CCNC(=O)C1(C)Cn2nc(C(C)(C)C)cc2C(=O)N1Cc1ccccc1Cl (stereo not drawn)	none
COc1ccc2c(OCc3nnc4ccc(-c5ccccc5)nn34)ccnc2c1	none
CCC(C)NC(=O)CCc1nnc2n(Cc3ccc(Cl)cc3)c(=O)c3ccccc3n12 (stereo not drawn)	none
CC(=O)O[C@@H]1[C@@H](OC(=O)/C=C/c2ccccc2)[C@@H](OC(C)=O)[C@H](O[C@H]2[C@@H]3C=CO[C@@H](O[C@@H]4O[C@H](CO)[C@@H](O)[C@H](O)[C@H]4O)[C@@H]3[C@@]3(CO)O[C@@H]23)O[C@H]1C	none
CCOC(=O)c1cnc2ccc(Br)cc2c1Nc1cccc(C(C)=O)c1	none
CC(C)CCNC(=O)C1(C)Cn2nc(C(=O)NCCC3=CCCCC3)cc2C(=O)N1C (stereo not drawn)	none
CCCn1c(C)cnc1CC1CCCN(S(=O)(=O)c2cc(OC)ccc2OC)C1 (stereo not drawn)	none
Cc1ccc(N2C(=O)c3cc(C(C)(C)C)nn3CC2(C)C(=O)NCc2ccccc2)cc1 (stereo not drawn)	none
C=C1C(=O)O[C@@H]2/C=C(\C)CC/C=C(\C(=O)O[C@@H]3O[C@H](CO)[C@@H](O)[C@H](O)[C@H]3O)CC[C@@H]12	none
COc1ccc(-c2nc(-c3cc(C(F)(F)F)cc(C(F)(F)F)c3)n(Cc3ccc(C(N)=O)cc3)c2-c2ccc(OC)cc2)cc1	Methyltransferases active
Cc1cc(NC2CCCCC2)nc(-n2nc(C)cc2C)n1	none
CNC(=O)CCn1ccc2cc(S(=O)(=O)N3CCCCC3)ccc21	none
COc1ccc(-c2cc3n(n2)CC(C)(C(=O)NC2CCCCC2)N(CCc2ccccc2)C3=O)cc1 (stereo not drawn)	none
CC(C)CCC1(O)C(=O)C(C)(C)C(O[C@@H]2O[C@H](CO)[C@@H](O)[C@H](O)[C@H]2O)C(C)(C)C1O (stereo partly drawn)	Methyltransferases active
CC(C)Cn1c(=O)c2ccc(C(=O)NC3CCCC3)cc2n2c(=O)n(CC(=O)NC3CCCCC3)nc12	none
CCOCCCNC(=O)N1Cc2c(sc3c2CCCC3)-n2cccc2C1c1cccc(OCC)c1 (stereo not drawn)	none
COCCN1C(=O)c2cc3sccc3n2CC1(C)C(=O)NC1CCCCCC1 (stereo not drawn)	none
Cc1cc(O[C@@H]2O[C@H](COC(=O)CC(=O)O)[C@@H](O)[C@H](O)[C@H]2O)c(C(C)C)cc1O	none
CCCCOc1ccccc1-c1cc2n(n1)CC(C)(C(=O)NC1CCCCCC1)N(CC)C2=O (stereo not drawn)	none
COc1ccc(-c2cnc3[nH]cc(CC(=O)N4CCNC(=O)C4)c3c2)cc1	none
CC(=O)Nc1c2n(c3ccc(F)cc13)CC(C)(C(=O)NC1CCCC1)N(Cc1ccco1)C2=O (stereo not drawn)	none
CC1(CO)CC(O)[C@]2(C(=O)O)CCC34CC3(C=CC3[C@]5(C)C(CC[C@]34C)C(C)(CO)[C@@H](O)[C@H](O)[C@@H]5O)C2C1 (stereo partly drawn)	Methyltransferases active
CCCn1c(=O)c2ccc(C(=O)NC(C)CC)cc2n2c(SCC(=O)Nc3cccc(F)c3)nnc12 (stereo not drawn)	none
COc1cccc(CN2C(=O)c3cc4occc4n3CC2(C)C(=O)NC2CCCC(C)C2C)c1 (stereo not drawn)	none
COc1ccc(OC)c2c1cc1n2CC(C)(C(=O)NC2CCCCC2C)N(Cc2cccs2)C1=O (stereo not drawn)	none
C=CC(=O)Nc1cccc(Nc2nc(Nc3ccc(Oc4ccnc(C(=O)NC)c4)cc3)ncc2F)c1	Methyltransferases active
CCc1ccc(NS(=O)(=O)c2ccc3[nH]c4c(c3c2)CCCC4)cc1	none
C[C@](N)(Cc1ccc(O)c(O)c1)C(=O)O	Methyltransferases active
O=C(O)CCc1ccc(NCc2cccc(Oc3ccccc3)c2)cc1	none
Nc1c(S(=O)(=O)O)cc(Nc2ccc(Nc3nc(Cl)nc(Nc4ccc(S(=O)(=O)O)cc4)n3)c(S(=O)(=O)O)c2)c2c1C(=O)c1ccccc1C2=O	Methyltransferases active
CC(=O)O[C@H]1C[C@@H](O)C(C)(C)C2C[C@@H](OC(C)=O)[C@]3(C)C(CC[C@@]4(C)[C@H](c5ccoc5)OC(=O)[C@H]5O[C@]543)[C@]21C (stereo partly drawn)	none
COc1cc(N2CCC(N3CCN(C)CC3)CC2)ccc1Nc1ncc(Cl)c(Nc2ccccc2S(=O)(=O)C(C)C)n1	Methyltransferases active
CC(C)Cn1c(=O)c2ccccc2n2c(=O)n(Cc3ccc(F)cc3)nc12	none
COC(=O)C1=COC(OC2OC(CO)C(O)C(O)C2O)C2C(C)C(OC(C)=O)C(OC(=O)c3ccccc3)C12 (stereo not drawn)	none
COC(=O)C1=COC(OC2OC(CO)C(O)C(O)C2O)C2C1C=CC2(O)CO (stereo not drawn)	none
CCOC(=O)c1cc2n(n1)CC(C)(C(=O)NCc1ccc(C)cc1)N(c1ccccc1CC)C2=O (stereo not drawn)	none
CCOC(=O)c1cc2n(n1)CC(C)(C(=O)NCc1ccccc1)N(c1ccc(C)c(Cl)c1)C2=O (stereo not drawn)	none
C=C1C(=O)O[C@@H]2/C=C(/C)CC3C=C(C[C@H](OC(=O)/C(C)=C\C)[C@@H]12)C(=O)O3 (stereo partly drawn)	none
CCOC(=O)CNC(=O)C1(C)Cn2c(ccc2-c2ccco2)C(=O)N1Cc1ccc(OC)cc1 (stereo not drawn)	none
COc1ccc(CNC(=O)C2(C)Cn3cnc(C(=O)Nc4ccc(Cl)cc4F)c3C(=O)N2C2CC2)cc1 (stereo not drawn)	none
Cc1ccc(N2C(=O)c3cc4occc4n3CC2(C)C(=O)NC2CCCCC2)cc1C (stereo not drawn)	none
